Values joined by “and” are separate entries in the source; they are usually repeats but may differ in a detail not shown here. Equal values may be shown once. In all, about 330,000 compounds went through this assay and about 3,800 (1.2%) were called active. No stated cut-off is given here; in the data, active means inhibition above about 15%; inconclusive means no clear call, values can overlap the other calls; inactive means below that. Only a selection was taken, and actives are over-represented in it overall. More than one record can exist for a structure, and the calls need not agree.
What follows are molecules tested against NAD-dependent protein deacylase sirtuin-5, mitochondrial (Homo sapiens) (UniProt Q9NXA8) (assay: SIRT5 desuccinylase inhibitors, primary screen, biochemical, fluorescence imaging, single point, set 5 (AID 652115)). Settings: Purified SirT5, succinyl-peptide AMC, trypsin-coupled fluorescence; at 15 µM; stronger effect = higher value.
Sequence of NAD-dependent protein deacylase sirtuin-5, mitochondrial (Homo sapiens) (Q9NXA8 whole entry, looked up): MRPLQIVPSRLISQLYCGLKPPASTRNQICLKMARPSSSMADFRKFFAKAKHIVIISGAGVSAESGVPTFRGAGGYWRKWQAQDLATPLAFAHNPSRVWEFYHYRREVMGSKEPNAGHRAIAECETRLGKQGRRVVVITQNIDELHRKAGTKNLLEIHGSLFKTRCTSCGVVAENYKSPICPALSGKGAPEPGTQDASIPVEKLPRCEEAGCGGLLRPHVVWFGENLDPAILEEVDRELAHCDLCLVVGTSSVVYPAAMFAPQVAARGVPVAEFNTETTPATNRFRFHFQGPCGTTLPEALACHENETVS
With `CN1CCN(C(=O)C[C@H]2CC[C@H]3[C@@H](COC[C@H](O)CN3C(=O)c3ccc(F)cc3)O2)CC1` the inhibition was 1.19% (inactive).
With `COCC(=O)Nc1ccc2c(c1)[C@H]1C[C@H](CC(=O)NCc3ccc(OC)cc3)O[C@@H](CO)[C@H]1O2` the inhibition was -0.814% (inactive).
For `Cc1noc(C)c1NC(=O)N(C)C[C@@H]1Oc2cc(C#CCC(C)C)ccc2S(=O)(=O)N([C@H](C)CO)C[C@@H]1C`, the inhibition was 10.8% (inactive).
`C[C@H]1CN([C@@H](C)CO)C(=O)c2cccc(NS(=O)(=O)c3cccs3)c2O[C@H]1CN(C)Cc1ccc(C(=O)Nc2ccccc2N)cc1` was tested, and the inhibition was 5.63% (inactive).
With `O=C(N[C@H]1CC[C@H](CCn2cc(-c3ccccc3F)nn2)O[C@@H]1CO)c1ccc2c(c1)OCO2` the inhibition was 1.25% (inactive).
In the case of `C[C@H](CO)N1C[C@H](C)[C@H](CN(C)Cc2ccc3c(c2)OCO3)OCCCC[C@H](C)Oc2ccc(NC(=O)c3ccccc3)cc2C1=O`, the inhibition is reported as 3.6% (inactive).
For `COc1ccccc1S(=O)(=O)N(C)C[C@@H]1Oc2cc(C#CCC3CCCC3)ccc2S(=O)(=O)N([C@H](C)CO)C[C@H]1C`, the inhibition was 18.3% (active).
In the case of `C[C@@H]1CN([C@@H](C)CO)S(=O)(=O)c2ccc(/C=C/c3ccccc3)cc2O[C@H]1CN(C)Cc1cccnc1`, the inhibition is reported as 5.97% (inactive).
In the case of `COCC#Cc1cnc2c(c1)C(=O)N([C@H](C)CO)C[C@H](C)[C@H](CN(C)C(=O)Nc1ccccc1OC)O2`, the inhibition is reported as 3.78% (inactive).
For `COc1ccc(C(=O)OCC(=O)c2ccc(C)c(S(=O)(=O)N3CCOCC3)c2)cc1OC`, the inhibition was 25.2% (active).
With `CN1CCN(C(=O)C[C@@H]2C=C[C@@H](NS(=O)(=O)c3cccc(F)c3)[C@@H](CO)O2)CC1` the inhibition was 1.94% (inactive).
`CCCNC(=O)Nc1ccc2c(c1)OC[C@H](C)N(C(=O)C1CCC1)C[C@H](C)[C@@H](OC)CN(C)C2=O` was tested, and the inhibition was -2.08% (inactive).
In the case of `O=C(COC(=O)c1ccc([N+](=O)[O-])o1)NC12CC3CC(CC(C3)C1)C2`, the inhibition is reported as -5.22% (inactive).
For `COc1ccc2c3c([nH]c2c1)[C@@H](CO)N(S(C)(=O)=O)CC31CN(CC2CC2)C1`, the inhibition was 1.2% (inactive).
With `C[C@H](CO)N1C[C@H](C)[C@H](CN(C)C(=O)c2cccnc2)Oc2ncc(C3=CCCC3)cc2C1=O` the inhibition was -8.88% (inactive).
In the case of `CC(=O)NCc1ccc(-c2csc(NC(=O)CCCc3nc4ccccc4c(=O)[nH]3)n2)cc1`, the inhibition is reported as -2.85% (inactive).
`CCNC(=O)C[C@H]1CC[C@@H]2[C@H](COC[C@H](O)CN2S(=O)(=O)c2ccc(Oc3ccccc3)cc2)O1` was tested, and the inhibition was -0.497% (inactive).
With `O=S(=O)(c1ccccc1F)N1[C@@H]2CNC[C@H]1C2c1ccc(-c2cncnc2)cc1` (stereo partly specified) the inhibition was -2.66% (inactive).
With `C[C@@H]1CN([C@H](C)CO)S(=O)(=O)c2ccc(C#CC3CCCCC3)cc2O[C@H]1CN(C)C(=O)Cc1ccncc1` the inhibition was 0.678% (inactive) and -0.925% (inactive) and 15.2% (active).
With `O=C(C[C@H]1CC[C@@H](NC(=O)Cc2cccnc2)[C@H](CO)O1)Nc1ccc(-c2ccccc2)cc1` the inhibition was 4.12% (inactive).
With `COCC#Cc1cnc2c(c1)C(=O)N([C@H](C)CO)C[C@@H](C)[C@@H](CN(C)Cc1ccccc1F)O2` the inhibition was 1.75% (inactive).
`COc1cccc(S(=O)(=O)N(C)C[C@@H]2Oc3cc(C#CCN(C)C)ccc3S(=O)(=O)N([C@@H](C)CO)C[C@@H]2C)c1` was tested, and the inhibition was -0.424% (inactive).
In the case of `CCCNC(=O)N1CC(=O)N2[C@H](CO)[C@@H](c3ccc(-c4ccc(F)cc4)cc3)[C@H]2C1`, the inhibition is reported as 4.11% (inactive).
`COc1ccccc1OCC(=O)O/N=C(\N)c1ccccn1` was tested, and the inhibition was 0.993% (inactive).
`C[C@H]1CN([C@@H](C)CO)C(=O)c2cccc(NC(=O)Nc3ccc(C(F)(F)F)cc3)c2O[C@H]1CN(C)C(=O)NC1CCCCC1` was tested, and the inhibition was 2.24% (inactive).
For `OC[C@@H]1CN(Cc2cccs2)C[C@H](n2cnc3c(Nc4ccccc4)ncnc32)O1`, the inhibition was 19.4% (active).
In the case of `CN(C)S(=O)(=O)c1ccc(C(=O)NCCN=C2NS(=O)(=O)c3ccccc32)cc1`, the inhibition is reported as 15.2% (active).
In the case of `CCC(=O)N(C)C[C@H]1Oc2cc(C#CCC(C)C)ccc2S(=O)(=O)N([C@H](C)CO)C[C@H]1C`, the inhibition is reported as 0.389% (inactive).
`COc1ccc(S(=O)(=O)N(C)C[C@H]2OCCCC[C@@H](C)Oc3ccc(NS(=O)(=O)c4ccc(C)cc4)cc3C(=O)N([C@@H](C)CO)C[C@@H]2C)cc1` was tested, and the inhibition was 21.4% (active).
With `O=C(c1cccnc1)N1CC(=O)N2[C@H](C1)[C@H](c1ccc(-c3ccccc3F)cc1)[C@@H]2CO` the inhibition was -2.3% (inactive).
In the case of `COc1ccc2c3c(n(C)c2c1)[C@@H](CO)N(C(=O)CN1CCOCC1)CC31CCN(C(=O)C2CC2)CC1`, the inhibition is reported as -4.96% (inactive).
In the case of `COc1ccc2c3c([nH]c2c1)[C@H](CO)N(Cc1ccccc1)CC31CCN(C(=O)c2ccccn2)CC1`, the inhibition is reported as -0.283% (inactive).
In the case of `Cc1ccccc1NC(=O)CSC(=O)c1ccccc1`, the inhibition is reported as -2.14% (inactive).
For `C[C@@H]1CN([C@H](C)CO)S(=O)(=O)c2ccc(C#CCC3CCCC3)cc2O[C@H]1CN(C)C(=O)CC1CC1`, the inhibition was 9.26% (inactive).
`CCC(=O)N1[C@@H]2CN(C(=O)Nc3ccc(Cl)cc3)c3ccccc3[C@@H]2[C@@H]1CO` was tested, and the inhibition was -1.71% (inactive).
In the case of `C[C@@H]1CN([C@@H](C)CO)C(=O)c2cc(NC(=O)C3CC3)ccc2O[C@H]1CN(C)C`, the inhibition is reported as 41.9% (active) and -3.15% (inactive).
For `COc1cccc(C(=O)Nc2nc3ccc(S(C)(=O)=O)cc3s2)c1`, the inhibition was -3% (inactive).
In the case of `O=C([C@H]1[C@H](CO)[C@H]2Cn3c(ccc(C4=CCCCC4)c3=O)[C@@H]1N2)N1CCCCC1`, the inhibition is reported as -11.2% (inactive).
`O=C(C[C@H]1CC[C@H]2[C@@H](COC[C@@H](O)CN2Cc2ccccc2)O1)N[C@@H]1CCN(Cc2ccccc2)C1` was tested, and the inhibition was -3.08% (inactive).
For `C[C@H](CO)N1C[C@H](C)[C@@H](CN(C)Cc2ccc(C(=O)O)cc2)Oc2ccc(NC(=O)Cn3cnnn3)cc2CC1=O`, the inhibition was 0.832% (inactive).
In the case of `CCOC(=O)[C@]12CCCC=C1N(CCC1=CCCCC1)C(=O)[C@H](CC(=O)N1CCN(C(=O)c3ccco3)CC1)C2`, the inhibition is reported as 16.3% (active).
For `Cc1ccc(S(=O)(=O)N[C@@H]2CC[C@H](CCn3cc(-c4cccc(F)c4)nn3)O[C@@H]2CO)cc1`, the inhibition was -2.4% (inactive).
In the case of `O=C(C[C@@H]1CC[C@@H]2[C@H](COC[C@H](O)CN2Cc2cccc(F)c2)O1)NCc1ccncc1`, the inhibition is reported as -0.883% (inactive).
`N#Cc1c(N2CCCCC2)nc(N)c2c(N)nc(SCC(=O)O)cc12` was tested, and the inhibition was 7.29% (inactive).
For `Oc1cccc2cc(-c3ccncc3)cnc12`, the inhibition was -0.877% (inactive).
For `C[C@H]1CN([C@@H](C)CO)C(=O)c2cc(C#CC3CCCCC3)cnc2O[C@H]1CN(C)S(=O)(=O)c1ccccc1`, the inhibition was 13.2% (inactive).
`CCC(=O)N1[C@H](C(=O)NC2CCC2)[C@@H](CO)[C@@H]2Cn3c(cccc3=O)[C@@H]21` was tested, and the inhibition was -8.06% (inactive).
In the case of `COCCCNC(=O)[C@@]1(C)c2ccccc2C(=O)N(Cc2ccc(OC(F)(F)F)cc2)[C@H]1c1ccc(CO)cc1`, the inhibition is reported as 0.166% (inactive).
For `C[C@H]1CN([C@@H](C)CO)C(=O)c2cc(NC(=O)Nc3ccc4c(c3)OCO4)ccc2O[C@@H]1CN(C)CC1CCCCC1`, the inhibition was 6.87% (inactive).
`C[C@H](CO)N1C[C@H](C)[C@H](CN(C)CC2CC2)Oc2cc(-c3ccc(F)cc3)ccc2S1(=O)=O` was tested, and the inhibition was -4.28% (inactive).
`Cc1ccc(SCCC(=O)NCc2ccccn2)cc1` was tested, and the inhibition was -1.1% (inactive).
With `C[C@@H]1CN([C@@H](C)CO)C(=O)c2cccc(NC(=O)Nc3ccc(F)cc3)c2O[C@H]1CN(C)Cc1ccc(-c2ccccc2)cc1` the inhibition was -1.08% (inactive).
For `O=C(CC1CC1)Nc1ccc2c(c1)[C@@H]1C[C@@H](CC(=O)NC3CCCCC3)O[C@@H](CO)[C@@H]1O2`, the inhibition was -2.5% (inactive).
In the case of `O=C(Cc1cccnc1)N[C@H]1CC[C@H](CCn2cc(-c3ccccc3F)nn2)O[C@H]1CO`, the inhibition is reported as -1.27% (inactive).
For `Cc1ccccc1NC(=O)CN1C(=O)N/C(=C\c2cccn2-c2cccc(C(=O)O)c2)C1=O`, the inhibition was 18.5% (active).
`CO[C@H]1CN(C)C(=O)c2ccc(NC(=O)Nc3c(C)noc3C)cc2OC[C@@H](C)NC[C@H]1C` was tested, and the inhibition was -5.86% (inactive).
With `CC(=O)Nc1ccc(CNc2nc(NCCN(C)C)nc3cc(-c4ccccc4)sc23)cc1` the inhibition was 2.52% (inactive).
`C[C@@H]1CN([C@@H](C)CO)S(=O)(=O)c2ccc(/C=C/c3ccccc3)cc2O[C@H]1CN(C)Cc1ccccc1` was tested, and the inhibition was -1.92% (inactive).
For `Cc1ccccc1S(=O)(=O)N[C@H]1CC[C@H](CCn2cc(-c3ccc(F)cc3)nn2)O[C@H]1CO`, the inhibition was -0.59% (inactive).
For `CN(Cc1cccc2ncccc12)C(=O)CC1C(=O)NCCN1Cc1ccc(F)cc1` (stereo unspecified), the inhibition was 7.41% (inactive).
For `CN(C)CC(=O)Nc1ccc2c(c1)[C@H]1C[C@H](CC(=O)NCc3ccc4c(c3)OCO4)O[C@@H](CO)[C@H]1O2`, the inhibition was 0.927% (inactive).
In the case of `COc1ccc2c3c(n(C)c2c1)[C@@H](CO)N(C(=O)Nc1cccc(F)c1)CC31CCN(Cc2nccs2)CC1`, the inhibition is reported as 35.6% (active).
`C/C(=C\c1ccccc1)C1NC(=O)c2c(sc3c2CCCC3)N1` (stereo unspecified) was tested, and the inhibition was -1.37% (inactive).
For `CCCC#Cc1ccc([C@H]2[C@H](CO)N3CCCCN(S(=O)(=O)CC)C[C@@H]23)cc1`, the inhibition was -5.72% (inactive).
For `CCCN1[C@@H]2c3ccc(C4=CCCC4)c(=O)n3C[C@@H]2[C@@H](CO)[C@@H]1C(=O)NCc1ccccn1`, the inhibition was -0.978% (inactive).
For `Cc1ccc(S(=O)(=O)N(Cc2cc3ccccc3[nH]c2=O)CC2CCCO2)cc1` (stereo unspecified), the inhibition was 23.6% (active).

Reference: PubChem BioAssay AID652115 (Broad Institute, 2013)
